PI4K2A block – qHTS for small molecular inhibitors of PI4K2A | purified PI4K2A, ADP-Glo luminescence, 1 h; stronger effect = lower value | activity change, negative = inhibition, % at 76.9 µM | Phosphatidylinositol 4-kinase type 2-alpha (Homo sapiens), Q9BTU6 | hit rate 0.13% among 420,000; in the data active means activity change below about -50%; inconclusive means mostly about -30% to -49%;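 further: -100% = wells without enzyme as full effect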
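In this quantitative HTS, ADP production by PI4K2A was quantified luminescently after 1 h at ambient temperature; 100 microM adenosine served as plate-quality control.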
PI5P4K alpha inh – qHTS for Inhibitors of phosphatidylinositol 5-phosphate 4-kinase (PI5P4K); Phosphatidylinositol 5-phosphate 4-kinase type-2 alpha (Homo sapiens), P48426; PI5P4Kalpha enzyme, ADP-Glo luminescence, 60 min; stronger effect = lower value; max response, %; hit rate 1.2% among 330,000; AID 652105, 2013; active means max response of -50% or lower; inconclusive means between -30% and -50%; inactive means -30% or higher; further: value at the top dose of about 77 µM; on the % scale 0 is the no-effect control and ±100 the full control effect
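Luminescence from ADP-Glo served as readout of PI5P4Kalpha activity in a qHTS format. Reaction: enzyme, substrate, compound, ATP at 5 microM final, 60 min at RT.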
DRD3 agonist – qHTS of D3 Dopamine Receptor Agonist: qHTS. hit rate 0.58% among 410,000. max activation, %. AID 652048, 2013. D3R DiscoveRx beta-arrestin cells, luminescence, 90 min; in the data active means max activation above about 30%; further: 0% is about no effect
Target sequence (P35462 whole entry, looked up): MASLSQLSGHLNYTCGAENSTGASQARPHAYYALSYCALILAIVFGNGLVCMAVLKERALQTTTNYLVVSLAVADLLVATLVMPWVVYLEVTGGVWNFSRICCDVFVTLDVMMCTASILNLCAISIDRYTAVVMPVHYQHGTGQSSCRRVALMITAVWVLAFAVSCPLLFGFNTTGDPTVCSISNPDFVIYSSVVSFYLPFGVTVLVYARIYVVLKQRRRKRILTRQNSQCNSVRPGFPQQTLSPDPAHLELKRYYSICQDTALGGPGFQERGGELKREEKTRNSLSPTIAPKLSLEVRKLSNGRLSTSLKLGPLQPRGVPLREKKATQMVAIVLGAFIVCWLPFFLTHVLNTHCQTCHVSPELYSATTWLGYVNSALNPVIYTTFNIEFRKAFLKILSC
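Cells at 1500/well, incubated overnight, then treated with pinned compounds (dopamine as control) for 90 min at 37 degrees C. DiscoveRx reagent added for 30 - 60 minutes at room temperature; luminescence read.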
LDHA inh – qHTS assay for inhibitors of human lactate dehydrogenase. purified LDHA, NADH/diaphorase-resazurin fluorescence; stronger effect = lower value. activity change, % (values are at about 110 or 230 µM). hit rate 0.15% among 480,000; in the data active means activity change below about -30%; inconclusive means mostly about -25% to -30%;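 further: plate controls were DMSO wells for no effect and wells without enzyme for full effect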
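Human LDH5 at 2 nM final in Tris HCl pH 7.4 with 0.06 mM NADH and 0.2 mM pyruvate, reacted 5 minutes at room temperature. Remaining NADH coupled via diaphorase/resazurin; resorufin fluorescence read at 0 and 20 minutes, normalized to enzyme-free and DMSO wells.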
DRD3 antagonist – qHTS of D3 Dopamine Receptor Antagonist: qHTS; D3R cells, DiscoveRx beta-arrestin luminescence, antagonist mode; stronger effect = lower value; max response, negative = inhibition, %; hit rate 2.5% among 360,000; AID 652054, 2013; in the data active means max response below about -50%; inconclusive means no clear call, values can overlap the other calls; further: on the % scale 0 is the no-effect control and ±100 the full control effect
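Cells expressing the human receptor were seeded at 1500 cells/well, incubated overnight at 37 degrees C in 5% CO2, then exposed to library compounds with dopamine controls for 90 minutes at 37 degrees C before luminescent detection.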
* hit, by the source's call; ? = inconclusive; nt = not tested or not shown; ! = not active in a repeat. This is a sample that favours compounds with a hit; in the whole collection about 3.3% have one here.

SMILES	PI4K2A block	PI5P4K alpha inh	DRD3 agonist	LDHA inh	DRD3 antagonist
CCCN(CC(F)(F)F)C(=O)c1[nH]c(C)c(C(=O)OC)c1C	nt	nt	nt	-3	nt
Cc1cc(Cn2nc(C(=O)NCc3cccc(C(F)(F)F)c3)cc2-c2ccccc2)on1	-1	8	-15	1	-60*
O=[N+]([O-])c1cc2c(cc1/C=N/n1c(-c3ccccn3)n[nH]c1=S)OCO2	0	-8	-3	-2	-50*
NC(=O)NC(=O)COC(=O)c1cc(-c2ccco2)nc2ccccc12	nt	nt	nt	3	nt
COc1ccc(CN2C(=O)C(CC(C)C)Nc3ncnc(N4CCN(c5ccccc5)CC4)c32)cc1 (configuration not stated)	-4	0	-8	-3	-10
CCN1CCc2nc(N)oc2CC1	-9	-8	41*!	-4	-16
C=CCOc1ccc(C(=O)Nc2ccc(C)cc2C)cc1	nt	nt	nt	-5	nt
Cc1c(-c2ccc(Br)cc2)c(=O)oc2ccc(OS(=O)(=O)c3ccccc3)cc12	nt	nt	nt	-2	nt
Nc1ccc(-c2cnc[nH]2)cc1[N+](=O)[O-]	-51*	-9	-24	-9	?
Cc1cccc(/C=C\c2nc3ccccc3c(=O)[nH]2)c1	-11	6	-5	-6	-2
C=CCNCCOc1cccc(Br)c1	0	2	-22	-1	-76*
CC(C)c1ccccc1NC(=O)CNCCOc1ccccc1F	2	3	44*	-11	?
CC(=Cc1ccccc1)C=C1SC(=S)N(CCCC(=O)Nc2ccc(C(=O)O)c(O)c2)C1=O	-9	-57*	-2	-4	-23
Cc1ccccc1-n1nnc(C(=O)NC(C)C)c1N	nt	nt	nt	1	nt
COc1ccccc1N1CCN(CC(O)COc2ccc3c(c2)OCO3)CC1 (configuration not stated)	-4	-10	-14	1	-103*
O=C1c2ccccc2C(=O)N1CCc1csc(NNc2nc(CCN3C(=O)c4ccccc4C3=O)cs2)n1	-5	-69*	1	-1	10
CSc1nc2c(c(=O)n(C)c(=O)n2C)n1Cc1cccc2ccccc12	nt	nt	nt	5	nt
CCN1CCN(C(=O)C2c3cc(OC)c(OC)cc3C(=O)N3CCc4ccccc4C23)CC1 (configuration not stated)	9	1	-10	0	-4
Clc1ccc(CN2CCN(c3ncccn3)CC2)cc1	1	-2	36*	-10	14
O=C(c1cccs1)N1CCc2c([nH]c3ccccc23)C1c1ccc(Cl)cc1 (configuration not stated)	6	-4	-6	-2	-53*
Cc1ccc(-c2n[nH]c(=O)c3ccccc23)cc1S(=O)(=O)NC1CCCCC1	nt	nt	nt	1	nt
CC(=O)n1cc([C@H]2C=C(C(N)=O)O[C@@H](OCc3ccc(CO)cc3)C2)c2ccccc21	-9	-7	36*	11	66
Cc1c(C)n(C)c2ccc(C(=O)NCCCN3CCCC3)cc12	-3	-7	2	4	0
O=C(Nn1ccc2c(nnc3c(-c4ccccc4)cnn32)c1=O)c1ccncc1	nt	nt	nt	-4	nt
Cc1cc(C)cc(Nc2nc(N)c(C(=O)c3ccc(Cl)cc3)s2)c1	nt	nt	nt	-14	nt
SMILES	PI4K2A block	PI5P4K alpha inh	DRD3 agonist	LDHA inh	DRD3 antagonist
CN(Cc1cnn(C)c1)C(=O)C1CC(=O)N(c2ccc3c(c2)CCC3)C1 (configuration not stated)	nt	nt	nt	0	nt
COc1ccccc1N1CCN(CCCOc2ccc(F)cc2)CC1	4	1	-17	-15	-91*
COCC(=O)OCC(=O)N1N=C(c2ccc(Cl)cc2)CC1c1ccco1 (configuration not stated)	-7	8	-10	-11	-12
CCNC(=O)NC(=O)C(C)Sc1nnc(-c2cccc(C)c2)n1C (configuration not stated)	nt	nt	nt	7	nt
CCOC(=O)c1oc2cc(OCc3cccc(OC)c3)ccc2c(=O)c1-c1ccc(OC)c(OC)c1	nt	nt	nt	-1	nt
c1ccc(CN2CCOCC2)nc1	-3	10	-7	1	-19
O=S(=O)(Nc1nc2ccccc2[nH]1)c1ccccc1	2	-1	0	-7	-55*
COc1cc(/C=C/c2[nH]c(=O)[nH]c(=O)c2[N+](=O)[O-])ccc1OCCC(C)C	0	?	6	-17	-6
O=c1c2ccccc2[nH]c(=S)n1CCCN1CCN(c2ccccc2)CC1	0	-20	-11	-8	-71*
Cc1ccc(NC(=O)N(C)Cc2nc(-c3ccccc3C)oc2C)cc1F	nt	nt	nt	7	nt
COc1[nH]c2ccc(F)cc2c1C(=O)OCC1CCN(CCNS(C)(=O)=O)CC1	3	7	-74	-7	-55*
O=C(NCCCc1ccccc1)C(=O)NCc1n[nH]c(=O)c2ccccc12	nt	nt	nt	7	nt
COc1ccc(OCC(O)CN2CCN(c3ccc(OC)cc3)CC2)cc1 (configuration not stated)	1	1	-18	3	?
O=C1CSC(=S)N1N=Cc1ccc2c(c1)OCO2	-14	-51*	-4	8	-2
CCC(C)(C)C1CCC(=NNC(=S)Nc2cccnc2)CC1 (configuration not stated)	-4	1	-13	2	-64*
Cn1c(=O)n(Cc2ccccc2Cl)c(=O)c2c1[nH]c(=S)n2C	1	-56*	9	-4	7
CC(=NCc1ccco1)c1c(C)[nH]n(-c2nc3ccccc3s2)c1=O	-27	nt	-2	-3	16
CCOc1ccc(NC(=O)Cn2c(C)cc(=O)n3nc(-c4cccs4)nc23)cc1	nt	nt	nt	-22	nt
Nc1ccc(NC(=O)c2ccc(C(=O)Nc3ccc(N)cc3)cc2)cc1	-3	-14	-4	-7	-3
O=C1CC(=O)N(CCc2ccccc2)C(=O)N1CCc1ccccc1	-65*	?	3	-9	-18
Cc1cc(C)c(OCCN(C)Cc2ccccc2)c(Br)c1	4	3	-38	-6	-56*
Cc1cccnc1C(NC(=O)C1CCN(CCCOc2ccc(F)cc2)CC1)c1ccccc1 (configuration not stated)	0	-5	-25	-8	-84*
COc1ccc(CCN(C(=O)c2snc(C(N)=O)c2N)C(C(=O)NCC2CCCO2)c2ccc(F)cc2)cc1OC (configuration not stated)	-2	3	36*	-1	10

High-throughput results (PubChem)
